Source: PubChem BioAssay AID1159580 (chemical genetic matrix, 2015)
Where “and” joins values, the source holds several entries; their conditions need not be identical. Equal values may be shown once. Screen size: about 5,500 compounds; about 2,000 (36%) were called active. Another 18% or so got no clear call; they are omitted. Rule as the data show it: active = normalized growth mostly below about 0.91 (no sharp cut-off); inconclusive = no clear call, values can overlap the other calls; inactive = mostly above about 0.92. The list shows a part of the results.

Assay: chemical genetic growth profiling, strain panel (AID 1159580);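 also: tested at 20 µM; growth read once vehicle control cultures reached saturation at 30 °C; 1 = growth at the plate median or of vehicle wells; lower values mean less growth of the strain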
Conditions: S. cerevisiae deletion strains, growth OD

Measured: normalized growth

CC1(C)C2CC[C@]3(C)C(C(=O)C=C4[C@@H]5C[C@@](C)(C(=O)O)CC[C@]5(C)CC[C@]43C)[C@@]2(C)CC[C@@H]1OC(=O)CCC(=O)O (stereo partly drawn)
inactive: locus YAL021C, strain ccr4, hits give low values 0.968 | locus YAL026C, strain drs2, hits give low values 0.981 | locus YAL030W, strain snc1, hits give low values 1 | locus YBL061C, strain skt5, hits give low values 0.99 | locus YBR009C, strain hhf1, hits give low values 1 | locus YBR021W, strain FUR4, hits give low values 0.981 | locus YBR023C, strain chs3, hits give low values 0.983 | locus YBR171W, strain sec66, hits give low values 0.975 | locus YBR229C, strain ROT2, hits give low values 1 | locus YBR231C, strain swc5, hits give low values 0.996 | locus YBR279W, strain paf1, hits give low values 0.976 | locus YCL011C, strain gbp2, hits give low values 0.963 | locus YCL016C, strain dcc1, hits give low values 0.979 | locus YCL029C, strain bik1, hits give low values 0.973 | locus YCL069W, strain vba3, hits give low values 1.02 | locus YCR088W, strain abp1, hits give low values 0.985 | locus YDL005C, strain med2, hits give low values 0.994 | locus YDL035C, strain GPR1, hits give low values 0.968 | locus YDL040C, strain nat1, hits give low values 0.988 | locus YDL074C, strain BRE1, hits give low values 1.02 | locus YDL101C, strain DUN1, hits give low values 1 | locus YDL134C, strain PPH21, hits give low values 0.966 | locus YDL185W, strain tfp1, hits give low values 0.958 | locus YDL192W, strain arf1, hits give low values 0.989 | locus YDR001C, strain nth1, hits give low values 0.983 | locus YDR069C, strain doa4, hits give low values 0.938 | locus YDR101C, strain arx1, hits give low values 0.994 | locus YDR137W, strain rgp1, hits give low values 0.911 | locus YDR159W, strain sac3, hits give low values 0.909 | locus YDR162C, strain NBP2, hits give low values 0.954 | locus YDR195W, strain ref2 1 | locus YDR297W, strain sur2, hits give low values 0.995 | locus YDR318W, strain mcm21, hits give low values 0.972 | locus YDR334W, strain swr1, hits give low values 0.991 | locus YDR335W, strain msn5, hits give low values 0.979 | locus YDR388W, hits give low values 1 | locus YDR392W, strain spt3, hits give low values 0.873 | locus YDR502C, strain sam2, hits give low values 0.99 | locus YEL003W, strain gim4, hits give low values 0.992 | locus YEL037C, strain rad23, hits give low values 0.986 | locus YEL061C, strain CIN8 (second series), hits give low values 0.988 | locus YEL061C, strain CIN8, hits give low values 0.999 | locus YER015W, strain faa2, hits give low values 0.989 | locus YER016W, strain bim1, hits give low values 0.975 | locus YER110C, hits give low values 0.982 | locus YER111C, strain swi4, hits give low values 0.968 | locus YER155C, strain BEM2 (second series), hits give low values 1.02 | locus YER155C, strain BEM2, hits give low values 1 | locus YER167W, strain BCK2, hits give low values 0.99 | locus YFR010W, strain ubp6, hits give low values 1.01 | locus YGL078C, strain dbp3, hits give low values 0.98 | locus YGL086W, strain mad1, hits give low values 0.999 | locus YGL167C, strain pmr1, hits give low values 0.987 | locus YGL173C, strain kem1, hits give low values 0.999 | locus YGL227W, strain vid30, hits give low values 0.982 | locus YGL240W, strain doc1, hits give low values 0.992 | locus YGL248W, strain PDE1, hits give low values 1.02 | locus YGL253W, strain hxk2, hits give low values 0.963 | locus YGR078C, strain PAC10, hits give low values 1.03 | locus YGR135W, strain pre9, hits give low values 0.96 | locus YGR229C, strain SMI1, hits give low values 0.999 | locus YGR252W, strain gcn5, hits give low values 1.04 | locus YHR013C, strain ard1, hits give low values 0.995 | locus YHR027C, strain rpn1, hits give low values 1 | locus YHR030C, strain SLT2, hits give low values 0.984 and 1.06 | locus YHR079C, strain IRE1 (second series), hits give low values 0.979 | locus YHR079C, strain IRE1, hits give low values 1.08 | locus YHR094C, strain hxt1, hits give low values 0.987 | locus YHR129C, strain ARP1, hits give low values 0.991 | locus YHR142W, strain chs7, hits give low values 0.955 | locus YHR200W, strain rpn10, hits give low values 0.958 | locus YIL066C, strain RNR3, hits give low values 0.983 | locus YIL073C, strain SPO22, hits give low values 0.91 | locus YIL125W, strain kgd1, hits give low values 1 | locus YIR030C, strain dcg1, hits give low values 0.98 | locus YJL092W, strain hpr5, hits give low values 1 | locus YJL095W, strain BCK1 (second series), hits give low values 1 | locus YJL095W, strain BCK1, hits give low values 1.03 | locus YJL115W, strain asf1, hits give low values 0.983 | locus YJL129C, strain trk1, hits give low values 0.936 | locus YJL134W, strain LCB3, hits give low values 0.99 | locus YJL154C, strain vps35, hits give low values 0.987 | locus YJL164C, strain tpk1, hits give low values 0.982 | locus YJL166W, strain qcr8, hits give low values 0.999 | locus YJL168C, strain set2, hits give low values 0.997 | locus YJL187C, strain SWE1 (second series), hits give low values 1.02 | locus YJR043C, strain POL32, hits give low values 1.01 | locus YJR066W, strain TOR1, hits give low values 1.01
